Screening data (PubChem BioAssay)
p53null 32C tox: kills p53 null cells at the permissive temperature; H1299-neo p53 null cells, ATP luminescence, 24 h, 32C; actives 0.62% (n = 55,000); Potency, µM (titrated, usually from 46.1 µM), without a hit: top-dose activity change, negative = cytotoxicity, hits mostly cytotoxic;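 further: 0% = DMSO only and -100% = full killing by 100 µM tamoxifen; nearly all actives have a fitted effect of over 55% in size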
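H1299-neo (p53 null) cells, 600/well, treated 24 h at 32C with compound up to 46 uM; ATPlite luminescence viability, normalized to DMSO and 100 uM tamoxifen; AC50 by Hill fit.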
p53null 39C kill: kills p53 null cells at the nonpermissive temperature; H1299 p53-null (neo) cells, 39C, ATPlite viability, 24 h; Potency, µM (highest dose often 46.1 µM), for the others: top-dose activity, negative = cell killing, actives largely listed as cytotoxic; actives 0.97% (n = 55,000);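 further: 0% = DMSO only and -100% = full killing by 100 µM tamoxifen; nearly all actives have a fitted effect of over 50% in size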
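Concentration-response (up to 46 uM) was run for 24 h at the nonpermissive 39C on H1299-p53A138V or H1299-neo cells. ATP content was measured with ATPlite luminescence. AC50 values were Hill-modeled after normalizing between DMSO and 100 uM tamoxifen killing.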
PMP22 txn prim: modulates PMP22 transcription in S16 Schwann cells; AID 1508649; Potency, µM (top dose mostly 57.5 µM), for inactives: at the highest dose activity change, negative = inhibition, usual class: inhibitors; S16 Pmp22-F2sN Schwann cells, FLuc/NLuc coincidence luminescence, 24 h; actives 2% (n = 43,000); active means clear falling dose curves in both reporters; inconclusive means both reporters move, but less clearly or upward; inactive means either reporter flat; the % is the NLuc reporter signal
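Transcriptional readout in edited S16(c9) cells: two luciferases reported from the Pmp22 locus, measured in turn after 24 h compound incubation.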
pS6 MEF inh: inhibitors of mTORC1 signaling in Tsc2-/- p53-/- MEF cells; Tsc2-/- p53-/- MEF, phospho-rpS6 immunofluorescence/PI, 24 h; Potency, µM (series often up to 38.3 µM), without a hit: at the top dose activity change, negative = inhibition, hits mostly inhibitors; actives 0.78% (n = 44,000); AID 493208;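 further: plate controls were DMSO for no effect and rapamycin for full effect; nearly all actives have a fitted effect of over 50% in size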
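Plate MEFs (Tsc2-/-, p53-/-, empty vector) in DMEM/10% FBS; after 24 h add compound, incubate 24 h at 37 degree Celsius; fix in PFA/TX-100, block, stain phospho-rpS6 and 10 uM PI; scan at 488 nm; report % positive cells.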
S16 F2sN tox: S16 Schwann cell cytotoxicity | AID 1508642 | Potency, µM (highest dose often 57.5 µM), for the others: at the top dose activity change, negative = cytotoxicity, usual class: cytotoxic | actives 0.48% (n = 43,000) | S16 Pmp22-F2sN Schwann cells viability, CellTiter-Glo, 24 h; further: nearly all actives have a fitted effect of over 65% in size
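Used to flag compounds lowering reporter output through toxicity, this quantitative HTS measures ATP-based CellTiter-Glo luminescence in S16 Pmp22-F2sN Schwann cells after 24 h compound exposure at 37C.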
Starred values were filed as active, the others as inactive; u = inconclusive; x = no result shown. Shown are actives, neighbours in structure and some others; about 3.2% of the full set was active somewhere. Unless noted, the call rests on the fitted dose curve; in most records, active means well fitted curve in the direction sought with a large enough effect; inconclusive means small, poorly fitted or top-dose-only effect, or another doubt; inactive means no such curve, though single readings can be large; an effect the other way counts as inactive or inconclusive. Unless noted, on the % scale 0 is the no-effect control and ±100 the full control effect; potency means the concentration at half of the fitted maximal effect.

SMILES	p53null 32C tox	p53null 39C kill	PMP22 txn prim	pS6 MEF inh	S16 F2sN tox
COc1ccc(F)cc1S(=O)(=O)NCCc1csc(-c2ccc(Cl)cc2)n1	20.9%	20µM*	u	-8.1%	-3.7%
Cc1ccc(CCNC(=O)c2ccc(CNS(=O)(=O)c3ccccc3)cc2)cc1	-5.4%	11.2%	25.2%	-7.4%	2.3%
CCC1CCc2nc3sc(C(=O)Nc4ccc(C)cc4)c(N)c3cc2C1 (stereo not given)	-1.8%	13.5%	-16.3%	18.5µM*	3.3%
CCCCN(CC)C(=O)CSc1nc2n[nH]c(C)c2c(=N)n1-c1cccc(Cl)c1	6.9%	13.1%	13.4µM*	-3.4%	u
COc1ccc(N2CCN(c3ncnc4c3cnn4C)CC2)cc1	4.8%	2.2%	u	7.8%	-19.2%
Cn1ncc2c(NNC(=O)c3ccccc3Cl)ncnc21	0.1%	7.0%	x	x	x
Cc1ccc2c(c1)CC(C)N2S(=O)(=O)c1nnc(NC(=O)C(C)C)s1 (stereo not given)	-1.2%	-0.7%	3.4%	3.0%	8.2%
CC(=O)NC1=C(NC2CCS(=O)(=O)C2)C(=O)c2ccccc2C1=O (stereo not given)	11.2µM*	u	x	x	x
O=S(=O)(Nc1cccc(-c2ccc(N3CCCCC3)nn2)c1)c1ccc(Cl)s1	15.8µM*	10µM*	x	1.7%	x
CN1CCN(C(CNC(=O)C(=O)Nc2ccc(Cl)cc2)c2cccnc2)CC1 (stereo not given)	50.5%	u	-8.6%	-20.6%	-4.8%
CCC(C(=O)NC1CCCCC1)n1c(SCc2cccc(C)c2)nc2ccncc21 (stereo not given)	12.6µM*	7.94µM*	u	-6.8%	-12.3%
CC(C)Nc1ncnc2c1cnn2-c1ccccc1	11.2µM*	u	x	x	x
O=C(CSc1c2c(nc3ccc(Cl)cc13)CCCC2)N1CCN(c2ccc(Cl)cc2)CC1	35.4%	22.4%	u	1.5%	-1.7%
Cc1cc(NC(=O)c2ccccc2Cl)ccc1NC(=O)c1ccccc1	-3.3%	16.2%	3.4%	-3.7%	-0.8%
CN(C)CCNC(=O)CCCn1c(=O)c2cccn2c2ccccc21	-0.2%	u	-26.6%	4.2%	14.0%
COc1ccc(CCN2C(=O)N(c3ccc(C)cc3)C(=O)C2CC(=O)Nc2ccc(OC)cc2)cc1 (stereo not given)	4.8%	14.1%	-27.1%	-0.5%	-26.2%
CCCCCc1nn2cc(-c3ccccc3)nc2s1	10µM*	15.8µM*	-9.5%	1.6%	11.0%
C=CCn1c(C)cc(C(=O)COC(=O)[C@@H](NC(=O)c2ccccc2Cl)C(C)C)c1C	11.2µM*	x	x	x	x
Cc1cccc2nc(-c3ccccn3)c(Nc3ccccc3)n12	26.9%	u	u	-10.5%	-6.0%
CC(C)(C)C(=O)Nc1ccc(-c2nc3ccc(NC(=O)C(C)(C)C)cc3[nH]2)cc1	12.6µM*	3.98µM*	-141.4%	u	u
CCN(CCN(C)C)C(=O)C1CCN(S(=O)(=O)c2c(C)noc2/C=C/c2ccccc2F)CC1	9.5%	u	u	18.5µM*	u
CCCSc1oc(-c2cccs2)nc1S(=O)(=O)c1ccc(C)cc1	19.2%	17.7%	-11.0%	0.2%	3.3%
Cc1ccc(-n2c(=O)c3ccc(C(=O)NCc4ccco4)cc3n(Cc3ccccc3Cl)c2=O)cc1	16.4%	-4.5%	-14.8%	9.3%	-18.4%
Cc1ccccc1Nc1c(-c2cccc(O)c2)nc2ccc(Br)cn12	-6.7%	-3.5%	-27.7%	-25.1%	-13.0%
Cc1ccc(-n2nc3c(N4CCCC(C(=O)NCCc5ccccc5)C4)nnc(C)c3c2C)cc1 (stereo not given)	8.7%	-4.2%	u	-6.0%	u
SMILES	p53null 32C tox	p53null 39C kill	PMP22 txn prim	pS6 MEF inh	S16 F2sN tox
CCCCOC(=O)c1ccc(NC(=O)c2sc3nc(C)cc(C)c3c2N)cc1	u	u	2.2%	10.4µM*	10.1%
CCCCNC(=O)c1cc(-c2ccc(OC)cc2)nc2n[nH]c(-c3cccc([N+](=O)[O-])c3)c12	0.7%	14.9%	u	-5.4%	15.8µM*
O=S(=O)(c1ccccc1)n1nc(-c2ccc(Cl)cc2)nc1NCc1ccccc1	19.3%	8.1%	u	14.7µM*	u
CC1(C)C(c2ccco2)=[N+]([O-])C2(CCCCC2=O)N1O (stereo not given)	-3.8%	19.9%	x	x	x
COc1ccccc1Nc1nn2c(=O)c3ccc(C(=O)N4CCC(C)CC4)cc3nc2s1	-7.9%	23.7%	u	-0.7%	5.5%
COc1ccc(-c2cc(C(=O)Oc3ccc(Br)cc3)c3ccccc3n2)cc1	u	12.6µM*	-13.9%	3.9%	1.6%
CCCCc1c(C)nc2c(-c3ccc(Cl)cc3)c(C)[nH]n2c1=O	x	x	11.3µM*	9.7%	5.01µM*
COc1ccc(Cl)cc1NC(=O)CCCN1C(=O)C(c2ccccc2)Oc2cccnc21 (stereo not given)	5.9%	5.7%	u	-21.3%	-13.4%
Cc1[nH]n2c(=O)cc(-c3ccc(Cl)cc3)nc2c1-c1ccccc1	x	x	8.53µM*	u	10µM*
Cc1ccc(CCNC(=O)c2ccc3c(c2)nc2n3CCOC2)cc1	-4.9%	-10.0%	-0.5%	-4.5%	18.0%
CN(C(=O)c1cccc(Nc2ccc(-c3ccc4c(c3)OCCO4)nn2)c1)C1CCCCC1	11.2µM*	12.6µM*	x	x	x
COCCCNC(=O)c1ccc(Cn2c(SCc3ccc(F)cc3)nc3cccnc32)cc1	10µM*	12.6µM*	-10.0%	-6.5%	-24.5%
CCCCC(CC)CNC(=O)c1ccc(Cn2c(=O)[nH]c3cc(OC)c(OC)cc3c2=O)cc1 (stereo not given)	-11.0%	12.6µM*	u	u	-14.2%
COc1ccccc1Nc1c2c(nc3ccc(NC(=O)c4ccccc4F)cc13)CCCC2	15.5%	11.8%	u	u	u
Cc1ccc(NC(=O)N2CCc3ccccc32)cc1	5.62µM*	5.01µM*	x	x	x
CNC(=O)c1cc2c(n(-c3ccc(C)cc3)c1=O)CC(C)(C)CC2=O	5.2%	2.2%	-6.7%	-4.0%	11.5%
CCCc1nnc(NC(=O)c2nc(SCC)ncc2Cl)s1	-2.3%	7.4%	8.4%	-5.3%	-0.5%
CCOc1ccc(-c2c(C)nn3c(C)c(C(=O)NCCN(C)C)cnc23)cc1OCC	1.4%	19.4%	-4.5%	-7.1%	12.2%
CCCCC(=O)Nc1cccc(NC(=S)NC(=O)C(C)C)c1	-17.9%	x	x	x	x
